# Laboratory results taken from article PMC5540273 (PLoS ONE, 2017).
# What was measured:
# p38-alpha = tested on: T1, p38-alpha
# T1 construct: gene MAPK14
# AAK1 = details: concentration: 1 μM, replicates: in singlicate; n = 1
# ABL1-nonphosphorylated = details: concentration: 1 μM, replicates: in singlicate; n = 1
# ABL1-phosphorylated = details: concentration: 1 μM, replicates: in singlicate; n = 1
# ABL2 = details: concentration: 1 μM, replicates: in singlicate; n = 1
# ACVR1B = details: concentration: 1 μM, replicates: in singlicate; n = 1
# ACVR1 = details: concentration: 1 μM, replicates: in singlicate; n = 1
# ACVR2A = details: concentration: 1 μM, replicates: in singlicate; n = 1
# ACVR2B = details: concentration: 1 μM, replicates: in singlicate; n = 1
# ACVRL1 = details: concentration: 1 μM, replicates: in singlicate; n = 1
# ADCK3 = tested on: T2, ADCK3; details: concentration: 1 μM, replicates: in singlicate; n = 1
# T2 construct: gene CABC1
# ADCK4 = details: concentration: 1 μM, replicates: in singlicate; n = 1
# AKT1 = details: concentration: 1 μM, replicates: in singlicate; n = 1
# AKT2 = details: concentration: 1 μM, replicates: in singlicate; n = 1
# AKT3 = details: concentration: 1 μM, replicates: in singlicate; n = 1
# ALK = details: concentration: 1 μM, replicates: in singlicate; n = 1
# YSK4 = tested on: T3, YSK4
# T3 construct: gene MAP3K19
# 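For %Inh in this document: KINOMEscan kinase panel screen.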
# 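For Kd in this document: kd values determined as follow-up on hits from a single-replicate KINOMEscan panel screen.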
SMILES,Kd (p38-alpha) [nM],%Inh (AAK1) [%],%Inh (ABL1-nonphosphorylated) [%],%Inh (ABL1-phosphorylated) [%],%Inh (ABL2) [%],%Inh (ACVR1B) [%],%Inh (ACVR1) [%],%Inh (ACVR2A) [%],%Inh (ACVR2B) [%],%Inh (ACVRL1) [%],%Inh (ADCK3) [%],%Inh (ADCK4) [%],%Inh (AKT1) [%],%Inh (AKT2) [%],%Inh (AKT3) [%],%Inh (ALK) [%],Kd (YSK4) [nM],Kd (ZAK) [nM]
Cc1ccccc1-c1cc(-c2c[nH]nc2-c2ccccn2)ccn1 [GW680061],130,0,0,0,17,0,9,0,0,0,1,12,0,3,0,22,–,–
COC(=O)C(Cc1ccccc1)NC(=O)NC1CCN(c2ccnc(Nc3ccc(F)cc3)n2)C1 (stereo not shown) [GSK1379714],–,0,0,0,0,0,6,0,6,0,21,36,0,0,0,0,1400,–
c1ccc(-c2ccnc3[nH]ccc23)cc1 [SB-693578],–,68,0,4,16,0,0,0,0,0,6,40,0,6,0,33,470,–
Cn1cncc1C(=O)NC1CCN(c2ccnc(Nc3ccc(F)cc3)n2)C1 (stereo not shown) [GSK1379717],–,31,0,4,0,0,24,24,2,0,2,26,0,0,0,0,–,> 10000
Fc1ccc(-c2nn3cccc(F)c3c2-c2ccncc2)cc1 [GW475620],140,13,0,0,2,23,11,0,47,22,12,9,0,14,29,16,–,–
FC(F)(F)c1ccccc1-c1cc(-c2c[nH]nc2-c2ccccn2)ccn1 [GW679396],310,21,0,0,1,0,0,3,17,0,4,0,0,7,16,18,–,–
Cc1c(Cn2c3ccccc3n3c(=O)cc(N4CCOCC4)nc23)cccc1C(F)(F)F [GSK2306394],–,0,0,0,11,0,10,6,0,9,0,0,0,19,0,2,–,–
Nc1ncnc2occ(-c3ccc4c(c3)CCN4C(=O)Cc3cc(F)ccc3F)c12 [GSK2645446],–,53,27,3,13,0,0,0,0,0,8,0,0,0,0,0,–,–
Fc1ccc(-c2nc[nH]c2-c2ccncc2)cc1 [SB-217360],67,0,4,33,0,13,0,5,50,0,0,18,4,0,0,10,–,–
